# In article PMC5540273 (PLoS ONE, 2017):
# What was measured:
# Settings in all cases: concentration: 1 μM, replicates: in singlicate; n = 1
# MKK7 = test system: MKK7
# MKNK1 = test system: MKNK1
# MKNK2 = test system: MKNK2
# MLCK = test system: T1, MLCK
# T1 construct: gene MYLK3
# MLK1 = test system: T2, MLK1
# T2 construct: gene MAP3K9
# MLK2 = test system: MLK2
# MLK3 = test system: MLK3
# MRCKA = test system: MRCKA
# MRCKB = test system: T3, MRCKB
# T3 construct: gene CDC42BPB
# MST1R = test system: MST1R
# MST1 = test system: T4, MST1
# T4 construct: gene STK4
# MST2 = test system: T5, MST2
# T5 construct: gene STK3
# MST3 = test system: T6, MST3
# T6 construct: gene STK24
# MST4 = test system: MST4
# MTOR = test system: MTOR
# MUSK = test system: MUSK
# MYLK2 = test system: MYLK2
# MYLK4 = test system: MYLK4
# MYLK = test system: MYLK
# MYO3A = test system: MYO3A
# 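Note: KINOMEscan kinase panel screen.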
SMILES,%Inh (MKK7),%Inh (MKNK1),%Inh (MKNK2),%Inh (MLCK),%Inh (MLK1),%Inh (MLK2),%Inh (MLK3),%Inh (MRCKA),%Inh (MRCKB),%Inh (MST1R),%Inh (MST1),%Inh (MST2),%Inh (MST3),%Inh (MST4),%Inh (MTOR),%Inh (MUSK),%Inh (MYLK2),%Inh (MYLK4),%Inh (MYLK),%Inh (MYO3A)
CC(=O)Nc1ccc(COc2ccc(Nc3ccnc4cc(-c5ccccn5)ccc34)cc2)cc1.Cl [GW440148],0%,0%,6%,5%,0%,0%,0%,13%,0%,56%,0%,30%,22%,0%,13%,8%,3%,16%,13%,27%
CC(C)(C)n1cnc2c(N)ncnc21 [SKF-97359],21%,54%,0%,0%,0%,0%,0%,0%,0%,0%,9%,0%,44%,0%,6%,0%,0%,0%,27%,0%
O=c1cc(N2CCOCC2)nc2n(Cc3cccc4ccccc34)ccn12 [GSK2333389],0%,0%,3%,0%,0%,2%,0%,0%,0%,12%,0%,9%,0%,0%,0%,0%,0%,0%,0%,0%
O=C(NCCNc1ccnc(Nc2ccc(F)cc2)n1)Nc1ccccc1F [GSK1379880],0%,0%,5%,0%,0%,0%,0%,21%,3%,50%,0%,0%,0%,0%,10%,5%,1%,0%,9%,0%
N#Cc1c(N2CCOCC2)sc(-c2ccn[nH]2)c1-c1ccc(Cl)cc1,20%,26%,0%,0%,0%,5%,22%,0%,0%,1%,21%,0%,19%,0%,0%,0%,8%,5%,23%,3%
Cc1cccc(Cn2ccn3c(=O)cc(N4CCOCC4)nc23)c1 [GSK2297542],0%,0%,3%,0%,18%,0%,18%,0%,6%,39%,7%,0%,23%,0%,17%,2%,4%,6%,41%,11%
COc1cc(Nc2nccc(N3CCC(NC(=O)c4cccc(NC(C)=O)c4)C3)n2)cc(OC)c1OC (stereo not drawn) [GSK1379754],32%,38%,98.6%,1%,67%,50%,53%,0%,0%,20%,12%,7%,0%,0%,7%,12%,17%,2%,14%,5%
Nc1nccc(-c2c(-c3ccc(F)cc3)ncn2C2CCN(CC(F)(F)F)CC2)n1 [SB-236560],30%,34%,35%,0%,0%,0%,2%,0%,14%,17%,96.9%,0%,0%,0%,0%,22%,0%,0%,1%,0%
C[C@@H](Oc1cc(-n2cnc3ccc(NC(=O)NC(C)(C)C)cc32)sc1C(N)=O)c1ccccc1Cl [GSK346294],0%,0%,0%,0%,0%,27%,37%,12%,5%,29%,12%,0%,13%,0%,31%,6%,0%,1%,23%,35%
Cc1nnc(-c2ccc3ncc(-c4ccc(S(C)=O)cc4)n3c2)o1 (stereo not drawn),18%,0%,35%,0%,0%,0%,0%,9%,0%,0%,0%,0%,14%,0%,29%,0%,8%,5%,18%,0%
NS(=O)(=O)c1cccc(-c2ccc3ncc(N4CCOCC4)nc3c2)c1 [GSK1535721],16%,0%,0%,2%,0%,27%,1%,0%,2%,26%,0%,0%,0%,0%,9%,0%,0%,12%,2%,15%
CNc1ncnc2[nH]ncc12 [SKF-18355],0%,0%,0%,1%,1%,0%,2%,0%,0%,0%,36%,0%,0%,0%,17%,14%,3%,5%,0%,0%
CN1c2ccc(NCc3ccc(F)cc3)cc2-c2c(cnn2C)S1(=O)=O,0%,0%,0%,0%,15%,22%,0%,0%,0%,0%,0%,28%,0%,0%,20%,3%,0%,0%,12%,0%
COc1ccc(COc2cc(-n3cnc4ccccc43)sc2C(N)=O)cc1 [GSK1024304],0%,13%,1%,0%,0%,0%,4%,0%,0%,25%,0%,0%,0%,0%,0%,14%,0%,0%,0%,0%
CCc1nc(-c2cccc(C)c2)c(-c2ccnc(NCc3ccccc3)c2)s1,0%,1%,0%,0%,0%,0%,0%,0%,0%,8%,4%,0%,4%,0%,12%,12%,0%,0%,0%,0%
